# Data: PubChem BioAssay (Tox21)
# Records with an inconclusive call do not appear. Where a call stands in place of a potency, no number is given. Values without a mark were called inactive. The source made the active and inactive calls. Calls come from the whole dose curve; as a rule, active = well fitted curve in the direction sought with a large enough effect in the repeat runs; inconclusive = weak or mixed curves; inactive = no such curve, though single readings can be large; an effect the other way counts as inactive or inconclusive.
# Tested on: not listed separately
# Test: qHTS assay to identify small molecule antagonists of the estrogen related receptor (ERR) signaling pathway from Tox21 library - cell viability counter screen (AID 1224834); note: nearly all actives have a fitted effect of over 30% in size
# Settings: ERR reporter cells viability, CellTiter-Fluor, 17.5 h; series mostly up to 92.4 µM
# Outline: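 After 17.5 h of compound exposure at 37 C, ERR cells are incubated with CellTiter-Fluor for 30 min and fluorescence intensity serves as the viability measure.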
# Potency is the fitted concentration of half-maximal effect.
SMILES,Potency,"viability change, negative = cytotoxic"
CO[Si](CCCNCCNCCN)(OC)OC,inactive,
CCc1ccc(C)nc1,inactive,
Cc1cc(=O)[nH]c(=O)[nH]1,inactive,
CS(C)(=O)=O,inactive,
CCCCCCCCC(C)=O,inactive,
O=Nc1ccc(NO)cc1,inactive,
NCCCCCCNCCCCCCN,inactive,
Cc1cnccn1,inactive,
CC(COC(=O)c1ccccc1)OC(=O)c1ccccc1 (stereo unspecified),inactive,
COc1ccccc1OCCNCC(O)COc1cccc2[nH]c3ccccc3c12 (stereo unspecified),23.7 µM (active),
CC(C)=CCCC(C)CCOC(=O)C(C)C (stereo unspecified),inactive,
O=S(O)O,,0.472% [at 19 µM]
C=C(C)CCCC,inactive,
OCCCCl,inactive,
COc1ccc(C#N)cc1,inactive,
CCOB(OCC)OCC,inactive,
O=S(=O)(O)c1cc(S(=O)(=O)O)c2ccc3c(S(=O)(=O)O)cc(S(=O)(=O)O)c4ccc1c2c43,,4.03% [at 19 µM]
c1cc[nH]c1,inactive,
CC1(C)C(=O)N(CO)C(=O)N1CO,inactive,
CCO[Si](C)(C)OCC,inactive,
Oc1ccc(-c2ccccc2)c(Cl)c1,inactive,
Cc1ccc(-n2[nH]c(C)c(N=Nc3cccc(-c4cccc(C(=O)O)c4)c3O)c2=O)cc1C,29.8 µM (active),
CCCCC(CC)COC(=O)c1ccc(O)cc1 (stereo unspecified),43.1 µM (active),
CCCCCCCCCCCCN(CCO)CCO,68.3 µM (active),
O=c1cccc[nH]1,inactive,
CC(C)(C)c1cc(/C=C2\SC(=N)NC2=O)cc(C(C)(C)C)c1O,61.1 µM (active),
CC(C)=CCCC(C)O (stereo unspecified),inactive,
Cc1c(-c2ccc(O)cc2)n(Cc2ccc(OCCN3CCCCCC3)cc2)c2ccc(O)cc12,29.8 µM (active),
Clc1ccc(C(Cn2ccnc2)OCc2ccsc2Cl)c(Cl)c1 (stereo unspecified),21.1 µM (active),

# Target: Luciferin 4-monooxygenase (Photinus pyralis) (UniProt P08659)
# Sequence (P08659 whole entry, looked up): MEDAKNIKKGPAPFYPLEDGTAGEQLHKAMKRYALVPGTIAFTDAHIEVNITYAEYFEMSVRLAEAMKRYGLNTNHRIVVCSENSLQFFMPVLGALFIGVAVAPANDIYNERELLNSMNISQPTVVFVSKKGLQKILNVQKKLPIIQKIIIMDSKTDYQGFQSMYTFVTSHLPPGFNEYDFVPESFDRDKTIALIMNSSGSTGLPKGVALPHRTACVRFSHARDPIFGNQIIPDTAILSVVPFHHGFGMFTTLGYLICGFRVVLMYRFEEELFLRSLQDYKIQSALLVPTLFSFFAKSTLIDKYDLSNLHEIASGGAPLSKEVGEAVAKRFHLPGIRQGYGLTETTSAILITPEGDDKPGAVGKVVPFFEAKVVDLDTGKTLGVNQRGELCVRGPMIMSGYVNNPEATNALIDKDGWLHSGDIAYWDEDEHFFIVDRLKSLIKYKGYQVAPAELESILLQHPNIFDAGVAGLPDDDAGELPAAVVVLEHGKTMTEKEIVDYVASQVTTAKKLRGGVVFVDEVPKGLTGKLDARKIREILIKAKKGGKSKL
# Test: qHTS assay to identify small molecule inhibitors of firefly luciferase (AID 1224835); note: nearly all actives have a fitted effect of over 25% in size
# Settings: purified P. pyralis luciferase, luminescence inhibition; series mostly up to 115 µM
# Outline: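 Biochemical qHTS: compounds run as interplate titrations against purified firefly enzyme, with D-luciferin and ATP each at its KM concentration. Light output recorded by CCD imaging.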
SMILES,Potency,"activity change, negative = inhibition"
CO[Si](CCCNCCNCCN)(OC)OC,inactive,
CCc1ccc(C)nc1,inactive,
Cc1cc(=O)[nH]c(=O)[nH]1,inactive,
CS(C)(=O)=O,inactive,
CCCC(CC)CCCCCCCN (stereo unspecified),inactive,
CCCCCCCCC(C)=O,inactive,
NC(=O)c1nc(-c2cccc(-c3cc(F)ccc3OCC(F)(F)C(F)(F)F)c2)n[nH]1,inactive,
NCCCCCCNCCCCCCN,inactive,
CCCCCCCCCCOCC(O)CN (stereo unspecified),inactive,
Cc1cnccn1,inactive,
CC(COC(=O)c1ccccc1)OC(=O)c1ccccc1 (stereo unspecified),inactive,
CC(C)=CCCC(C)CCOC(=O)C(C)C (stereo unspecified),inactive,
O=S(O)O,,-0.0072% [at 23.6 µM]
C=C(C)CCCC,inactive,
COc1ccc2sc(C(=O)Nc3nnn[nH]3)c(OC(C)C)c2c1,inactive,
OCCCCl,inactive,

SMILES,Potency,"activity change, negative = inhibition"
COc1ccc(C#N)cc1,inactive,
CN(C)c1ccc(N=NS(=O)(=O)O)cc1,17.8 µM (active),
CCOB(OCC)OCC,inactive,
O=S(=O)(O)c1cc(S(=O)(=O)O)c2ccc3c(S(=O)(=O)O)cc(S(=O)(=O)O)c4ccc1c2c43,,-0.173% [at 23.6 µM]
c1cc[nH]c1,inactive,
CC1(C)C(=O)N(CO)C(=O)N1CO,inactive,
CCCSS/C(CCO)=C(\C)N(C=O)Cc1cnc(C)nc1N,inactive,
CCO[Si](C)(C)OCC,inactive,
Oc1ccc(-c2ccccc2)c(Cl)c1,39.9 µM (active),
Cc1ccc(-n2[nH]c(C)c(N=Nc3cccc(-c4cccc(C(=O)O)c4)c3O)c2=O)cc1C,38.9 µM (active),
CCCCC(CC)COC(=O)c1ccc(O)cc1 (stereo unspecified),inactive,
CCCCCCCCCCCCN(CCO)CCO,inactive,
O=c1cccc[nH]1,inactive,
CC(C)=CCCC(C)O (stereo unspecified),inactive,
CCCCCCC(C)OC(=O)COc1nc(F)c(Cl)c(N)c1Cl (stereo unspecified),inactive,
Clc1ccc(C(Cn2ccnc2)OCc2ccsc2Cl)c(Cl)c1 (stereo unspecified),inactive,

# Tested on: not listed separately
# Test: qHTS assay to identify small molecule agonists of the constitutive androstane receptor (CAR) signaling pathway - cell viability counter screen (AID 1224836); note: nearly all actives have a fitted effect of over 45% in size
# Settings: HepG2-CYP2B6-hCAR viability, CellTiter-Fluor, 23 h, PK11195 added to every well; series mostly up to 92.4 µM
# Outline: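 HepG2 cells stably carrying hCAR and a CYP2B6-2.2kb reporter were plated 4 h, then given compounds at 15 concentrations plus PK11195 (final 0.75 uM). After 23 h at 37 C, viability was read by CellTiter-Fluor fluorescence.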
SMILES,Potency,"viability change, negative = cytotoxic"
CO[Si](CCCNCCNCCN)(OC)OC,inactive,
CCc1ccc(C)nc1,inactive,
Cc1cc(=O)[nH]c(=O)[nH]1,inactive,
CS(C)(=O)=O,inactive,
CCCC(CC)CCCCCCCN (stereo unspecified),inactive,
CCCCCCCCC(C)=O,inactive,
O=Nc1ccc(NO)cc1,inactive,
NC(=O)c1nc(-c2cccc(-c3cc(F)ccc3OCC(F)(F)C(F)(F)F)c2)n[nH]1,61.1 µM (active),
NCCCCCCNCCCCCCN,inactive,
Cc1cnccn1,inactive,
CC(COC(=O)c1ccccc1)OC(=O)c1ccccc1 (stereo unspecified),inactive,
CC(C)=CCCC(C)CCOC(=O)C(C)C (stereo unspecified),inactive,
O=S(O)O,,7.71% [at 19 µM]
C=C(C)CCCC,inactive,
OCCCCl,inactive,
COc1ccc(C#N)cc1,inactive,
CCOB(OCC)OCC,inactive,
O=S(=O)(O)c1cc(S(=O)(=O)O)c2ccc3c(S(=O)(=O)O)cc(S(=O)(=O)O)c4ccc1c2c43,,3.39% [at 19 µM]
c1cc[nH]c1,inactive,
CC1(C)C(=O)N(CO)C(=O)N1CO,inactive,
CCCSS/C(CCO)=C(\C)N(C=O)Cc1cnc(C)nc1N,inactive,
CCO[Si](C)(C)OCC,inactive,
Oc1ccc(-c2ccccc2)c(Cl)c1,inactive,
Cc1ccc(-n2[nH]c(C)c(N=Nc3cccc(-c4cccc(C(=O)O)c4)c3O)c2=O)cc1C,inactive,
CCCCC(CC)COC(=O)c1ccc(O)cc1 (stereo unspecified),inactive,
CCCCCCCCCCCCN(CCO)CCO,68.3 µM (active),
O=c1cccc[nH]1,inactive,
CC(C)(C)c1cc(/C=C2\SC(=N)NC2=O)cc(C(C)(C)C)c1O,inactive,
CC(C)=CCCC(C)O (stereo unspecified),inactive,
CCCCCCC(C)OC(=O)COc1nc(F)c(Cl)c(N)c1Cl (stereo unspecified),inactive,
